# Assay results: PubChem BioAssay AID1159580 (chemical genetic matrix, 2015)
# Values joined by “and” are separate entries in the source; they are usually repeats but may differ in a detail not shown here. Equal values may be shown once. In all, about 5,500 compounds went through this assay and about 2,000 (36%) were called active. About 18% were inconclusive and are not listed. Some of the results follow. Values without a mark were called inactive. Rule as the data show it: active = normalized growth mostly below about 0.91 (no sharp cut-off); inconclusive = no clear call, values can overlap the other calls; inactive = mostly above about 0.92.
# Experiment: chemical genetic growth profiling, strain panel (AID 1159580);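 also: tested at 20 µM; growth read once vehicle control cultures reached saturation at 30 °C; 1 = growth at the plate median or of vehicle wells; lower values mean less growth of the strain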
# Settings: growth OD
# [1] = S. cerevisiae deletion strains, locus YAL013W, strain DEP1, active compounds read low
# [2] = S. cerevisiae deletion strains, locus YDR150W, strain NUM1, active compounds read low
# [3] = S. cerevisiae deletion strains, locus YGR078C, strain PAC10, active compounds read low
# [4] = S. cerevisiae deletion strains, locus YGR229C, strain SMI1, active compounds read low
# [5] = S. cerevisiae deletion strains, locus YJR075W, strain HOC1, active compounds read low
# [6] = S. cerevisiae deletion strains, locus YMR263W, strain SAP30, active compounds read low
# [7] = S. cerevisiae deletion strains, locus YMR307W, strain GAS1, active compounds read low
# [8] = S. cerevisiae deletion strains, locus YNL153C, strain GIM3, active compounds read low
# [9] = S. cerevisiae deletion strains, locus YNL322C, strain KRE1, active compounds read low
# [10] = S. cerevisiae deletion strains, locus YPL055C, strain LGE1, active compounds read low
# [11] = S. cerevisiae deletion strains, locus YPL241C, strain CIN2, active compounds read low
# [12] = S. cerevisiae deletion strains, locus YAL040C, strain CLN3, active compounds read low
# [13] = S. cerevisiae deletion strains, locus YCL061C, strain MRC1 (second series), active compounds read low
# [14] = S. cerevisiae deletion strains, locus YDR363W, strain ESC2, active compounds read low
# [15] = S. cerevisiae deletion strains, locus YER002W, strain NOP16, active compounds read low
# [16] = S. cerevisiae deletion strains, locus YNL175C, strain NOP13, active compounds read low
# [17] = S. cerevisiae deletion strains, locus YNL197C, strain WHI3, active compounds read low
# [18] = S. cerevisiae deletion strains, locus YNL224C, strain SQS1, active compounds read low
# [19] = S. cerevisiae deletion strains, locus YOR083W, strain WHI5 (second series), active compounds read low
smiles,measurement,setting,value
N[C@@H](Cc1cc(I)c(Oc2cc(I)c(O)c(I)c2)c(I)c1)C(=O)O,normalized growth,[1],1.05
same,normalized growth,"S. cerevisiae deletion strains, locus YBR021W, strain FUR4, active compounds read low",1.07
same,normalized growth,"S. cerevisiae deletion strains, locus YBR229C, strain ROT2, active compounds read low",1.02
same,normalized growth,"S. cerevisiae deletion strains, locus YCL029C, strain bik1, active compounds read low",1.22 [resistant] (active)
same,normalized growth,"S. cerevisiae deletion strains, locus YDL035C, strain GPR1, active compounds read low",1.04
same,normalized growth,"S. cerevisiae deletion strains, locus YDL074C, strain BRE1, active compounds read low",1.04
same,normalized growth,"S. cerevisiae deletion strains, locus YDL101C, strain DUN1, active compounds read low",1.04
same,normalized growth,"S. cerevisiae deletion strains, locus YDL134C, strain PPH21, active compounds read low",1.03
same,normalized growth,"S. cerevisiae deletion strains, locus YDL185W, strain tfp1, active compounds read low",1.03
same,normalized growth,"S. cerevisiae deletion strains, locus YDL192W, strain arf1, active compounds read low",1.12 [resistant] (active)
same,normalized growth,"S. cerevisiae deletion strains, locus YDR101C, strain arx1, active compounds read low",1.04
same,normalized growth,[2],1.06
same,normalized growth,"S. cerevisiae deletion strains, locus YDR162C, strain NBP2, active compounds read low",1.03
same,normalized growth,"S. cerevisiae deletion strains, locus YDR318W, strain mcm21, active compounds read low",1
same,normalized growth,"S. cerevisiae deletion strains, locus YDR388W, active compounds read low",1.09 [resistant] (active)
same,normalized growth,"S. cerevisiae deletion strains, locus YDR502C, strain sam2, active compounds read low",1.05
same,normalized growth,"S. cerevisiae deletion strains, locus YEL061C, strain CIN8, active compounds read low",1.05
same,normalized growth,"S. cerevisiae deletion strains, locus YER110C, active compounds read low",1.1
same,normalized growth,"S. cerevisiae deletion strains, locus YER155C, strain BEM2, active compounds read low",1.06
same,normalized growth,"S. cerevisiae deletion strains, locus YER167W, strain BCK2, active compounds read low",1.01
same,normalized growth,"S. cerevisiae deletion strains, locus YGL078C, strain dbp3, active compounds read low",1.01
same,normalized growth,"S. cerevisiae deletion strains, locus YGL086W, strain mad1, active compounds read low",1
same,normalized growth,"S. cerevisiae deletion strains, locus YGL248W, strain PDE1, active compounds read low",1.02
same,normalized growth,[3],1.03
same,normalized growth,"S. cerevisiae deletion strains, locus YGR135W, strain pre9, active compounds read low",1.04
same,normalized growth,[4],1.03
same,normalized growth,"S. cerevisiae deletion strains, locus YGR252W, strain gcn5, active compounds read low",1.17
same,normalized growth,"S. cerevisiae deletion strains, locus YHR030C, strain SLT2, active compounds read low",1.02
same,normalized growth,"S. cerevisiae deletion strains, locus YHR079C, strain IRE1 (second series), active compounds read low",1.27 [resistant] (active)
same,normalized growth,"S. cerevisiae deletion strains, locus YHR079C, strain IRE1, active compounds read low",1.05
same,normalized growth,"S. cerevisiae deletion strains, locus YHR094C, strain hxt1, active compounds read low",1.04
same,normalized growth,"S. cerevisiae deletion strains, locus YHR129C, strain ARP1, active compounds read low",1.04
same,normalized growth,"S. cerevisiae deletion strains, locus YHR200W, strain rpn10, active compounds read low",1.19 [resistant] (active)
same,normalized growth,"S. cerevisiae deletion strains, locus YIL066C, strain RNR3, active compounds read low",1.01
same,normalized growth,"S. cerevisiae deletion strains, locus YIL073C, strain SPO22, active compounds read low",1.07
same,normalized growth,"S. cerevisiae deletion strains, locus YIL125W, strain kgd1, active compounds read low",1.04
same,normalized growth,"S. cerevisiae deletion strains, locus YIR030C, strain dcg1, active compounds read low",1.13 [resistant] (active)
same,normalized growth,"S. cerevisiae deletion strains, locus YJL095W, strain BCK1, active compounds read low",0.994 and 1.02
same,normalized growth,"S. cerevisiae deletion strains, locus YJL134W, strain LCB3, active compounds read low",1.03
same,normalized growth,"S. cerevisiae deletion strains, locus YJL168C, strain set2, active compounds read low",1.1 [resistant] (active)
same,normalized growth,"S. cerevisiae deletion strains, locus YJL187C, strain SWE1 (second series), active compounds read low",1.02
same,normalized growth,"S. cerevisiae deletion strains, locus YJR043C, strain POL32, active compounds read low",1.04
same,normalized growth,"S. cerevisiae deletion strains, locus YJR066W, strain TOR1, active compounds read low",0.978
same,normalized growth,[5],1.05
same,normalized growth,"S. cerevisiae deletion strains, locus YKL009W, strain mrt4, active compounds read low",0.928
same,normalized growth,"S. cerevisiae deletion strains, locus YKL068W, active compounds read low",0.963
same,normalized growth,"S. cerevisiae deletion strains, locus YKL085W, strain MDH1 (second series), active compounds read low",0.995
same,normalized growth,"S. cerevisiae deletion strains, locus YKL085W, strain MDH1, active compounds read low",0.995
same,normalized growth,"S. cerevisiae deletion strains, locus YKL190W, strain CNB1, active compounds read low",1.04
same,normalized growth,"S. cerevisiae deletion strains, locus YKR001C, strain vps1, active compounds read low",0.953
same,normalized growth,"S. cerevisiae deletion strains, locus YLR039C, strain RIC1, active compounds read low",1.04
same,normalized growth,"S. cerevisiae deletion strains, locus YLR058C, strain SHM2, active compounds read low",1.03
same,normalized growth,"S. cerevisiae deletion strains, locus YLR102C, strain apc9, active compounds read low",1.09 [resistant] (active)
same,normalized growth,"S. cerevisiae deletion strains, locus YLR113W, strain HOG1, active compounds read low",1.01
same,normalized growth,"S. cerevisiae deletion strains, locus YLR262C, strain YPT6, active compounds read low",1.06
same,normalized growth,"S. cerevisiae deletion strains, locus YLR268W, strain sec22, active compounds read low",1.05
same,normalized growth,"S. cerevisiae deletion strains, locus YLR330W, strain CHS5, active compounds read low",1.13 [resistant] (active)
same,normalized growth,"S. cerevisiae deletion strains, locus YLR342W, strain FKS1 (second series), active compounds read low",0.998
same,normalized growth,"S. cerevisiae deletion strains, locus YLR371W, strain rom2, active compounds read low",1.2 [resistant] (active)
same,normalized growth,"S. cerevisiae deletion strains, locus YLR418C, strain cdc73, active compounds read low",0.998
same,normalized growth,"S. cerevisiae deletion strains, locus YML016C, strain PPZ1, active compounds read low",1.02
same,normalized growth,"S. cerevisiae deletion strains, locus YML032C, strain rad52, active compounds read low",1.03
same,normalized growth,"S. cerevisiae deletion strains, locus YML124C, strain tub3, active compounds read low",1.06
same,normalized growth,"S. cerevisiae deletion strains, locus YMR078C, strain ctf18, active compounds read low",1.16 [resistant] (active)
same,normalized growth,"S. cerevisiae deletion strains, locus YMR223W, strain ubp8, active compounds read low",1.25 [resistant] (active)
same,normalized growth,[6],1.06
same,normalized growth,[7],1.05
same,normalized growth,"S. cerevisiae deletion strains, locus YNL067W, strain RPL9B, active compounds read low",1.02
same,normalized growth,"S. cerevisiae deletion strains, locus YNL128W, strain TEP1, active compounds read low",1.05
same,normalized growth,[8],1.02
same,normalized growth,"S. cerevisiae deletion strains, locus YNL183C, strain NPR1, active compounds read low",0.945
same,normalized growth,"S. cerevisiae deletion strains, locus YNL233W, strain BNI4, active compounds read low",1.03
same,normalized growth,"S. cerevisiae deletion strains, locus YNL250W, strain rad50, active compounds read low",1.04
same,normalized growth,"S. cerevisiae deletion strains, locus YNL271C, strain bni1, active compounds read low",1
same,normalized growth,"S. cerevisiae deletion strains, locus YNL298W, strain CLA4, active compounds read low",1.03
same,normalized growth,"S. cerevisiae deletion strains, locus YNL307C, strain MCK1, active compounds read low",0.851 (active)
same,normalized growth,[9],1.05
same,normalized growth,"S. cerevisiae deletion strains, locus YNR052C, strain pop2, active compounds read low",1.24 [resistant] (active)
same,normalized growth,"S. cerevisiae deletion strains, locus YOL006C, strain TOP1, active compounds read low",1.02
same,normalized growth,"S. cerevisiae deletion strains, locus YOL012C, strain htz1",1.11
same,normalized growth,"S. cerevisiae deletion strains, locus YOL147C, strain pex11, active compounds read low",1.08 [resistant] (active)
same,normalized growth,"S. cerevisiae deletion strains, locus YOR061W, strain CKA2, active compounds read low",1.03
same,normalized growth,"S. cerevisiae deletion strains, locus YOR069W, strain VPS5, active compounds read low",1.03
same,normalized growth,"S. cerevisiae deletion strains, locus YOR144C, strain elg1, active compounds read low",1.2 [resistant] (active)
same,normalized growth,"S. cerevisiae deletion strains, locus YOR184W, strain ser1, active compounds read low",1.01
same,normalized growth,"S. cerevisiae deletion strains, locus YOR231W, strain MKK1, active compounds read low",1.02
same,normalized growth,"S. cerevisiae deletion strains, locus YOR316C, strain cot1, active compounds read low",1.22 [resistant] (active)
same,normalized growth,[10],1.03
same,normalized growth,[11],1.05
same,normalized growth,"S. cerevisiae deletion strains, locus YPL256C, strain CLN2, active compounds read low",1.06
same,normalized growth,"S. cerevisiae deletion strains, locus YPR119W, strain clb2, active compounds read low",1.06
same,normalized growth,"S. cerevisiae deletion strains, locus YPR141C, strain kar3, active compounds read low",1.23 [resistant] (active)
same,normalized growth,"S. cerevisiae deletion strains, locus YPR163C, strain tif3, active compounds read low",1.14 [resistant] (active)
same,normalized growth,"S. cerevisiae deletion strains, locus YPR167C, strain met16, active compounds read low",1.17 [resistant] (active)
same,normalized growth,"S. cerevisiae deletion strains, strain wtn01, active compounds read low",1.02
same,normalized growth,"S. cerevisiae strains, strain wild type, active compounds read low",1.04
N[C@@H](Cc1c[nH]c2ccc(O)cc12)C(=O)O,normalized growth,[1],1.02
same,normalized growth,[12],0.959
same,normalized growth,[13],1.01
same,normalized growth,[2],1.03
same,normalized growth,[14],1.01
same,normalized growth,[15],1
same,normalized growth,[5],1.01
same,normalized growth,[6],0.997
same,normalized growth,[16],1.03
same,normalized growth,[17],1
same,normalized growth,[18],1.01
same,normalized growth,[9],1.01
same,normalized growth,[19],1.02
same,normalized growth,[10],1.03
same,normalized growth,[11],1
N[C@@H](Cc1ccc(O)c(I)c1)C(=O)O,normalized growth,[1],0.997
same,normalized growth,[12],0.991
same,normalized growth,[13],1
same,normalized growth,[14],1.01
same,normalized growth,[15],1.02
same,normalized growth,[3],1.01
same,normalized growth,[4],1.01
same,normalized growth,[5],0.991
same,normalized growth,[7],0.992
same,normalized growth,[8],1
same,normalized growth,[16],1
same,normalized growth,[17],0.997
same,normalized growth,[18],1.01
same,normalized growth,[19],1.02
same,normalized growth,[10],0.979
same,normalized growth,[11],0.993
